# Most compounds without a hit are left out; they make up all but 14% or so of the library.
# HCV inhibitor = blocks hepatitis C virus; Huh7.5.1 HCVcc-Cre infection, luciferase reporter, 44 h; Potency, µM (titrated, usually from 41.8 µM), for inactives: at the top dose activity change, negative = inhibition, most hits filed as inhibitors; hit rate 3.4% among 340,000; further: potency means the concentration at half of the fitted maximal effect
#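 Cells seeded at 1,000/well and cultured 4 h, then compounds added followed by HCVcc-Cre virus (~0.5 moi). After 44 h further culture, luciferase substrate was added, plates held 15 min at room temperature, and luminescence read for 15 sec.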
# HCMV inh = human cytomegalovirus inhibition; AID 1259415; HFF cells, HCMV-luciferase reporter, 72 h; hits give low values; hit rate 4.5% among 410,000; activity change, negative = inhibition, % at 57.5 µM; in the data active means activity change below about -60%; inconclusive means no clear call, values can overlap the other calls; inactive means above about -39%
#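 Screen run at 2 compound doses on HFFs infected with reporter HCMV, MOI 1 PFU/cell. Luciferase activity from cell lysates at 72 h post infection gave inhibition relative to buffer-only and Salinomycin wells.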
# Pf growth 96h = inhibits malaria parasite growth, 96 h; hit rate 6.9% among 320,000; Potency, µM (titrated, usually from 28.7 µM), for inactives: at the highest dose activity change, negative = inhibition, usual class: inhibitors; P. falciparum luciferase reporter growth, 96 h; AID 504834; further: potency means the concentration at half of the fitted maximal effect
#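 96 h incubation, 37 C, 5% CO2, of luciferase-reporter P. falciparum-infected RBCs (2% hematocrit, 0.05% parasitemia final) with test compounds; endpoint luminescence.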
# Marburg entry inh = Marburg virus entry inhibition | Marburg virus pseudotyped entry inhibition, cell reporter | Potency, µM (top dose mostly 37.8 µM), without a hit: at the highest dose activity change, negative = inhibition, usual class: inhibitors | hit rate 1.8% among 300,000 | AID 540276; calls by dose curve; tested in HEK293 cells; further: potency means the concentration at half of the fitted maximal effect
# Lassa entry inh = inhibitors of Lassa virus binding or cell entry. AID 540256. Lassa virus pseudotype entry inhibition, cell reporter. Potency, µM (titrated, usually from 37.9 µM), for inactives: at the top dose activity change, negative = inhibition, most hits filed as inhibitors. hit rate 1.2% among 300,000; calls by dose curve; tested in HEK293 cells; further: potency means the concentration at half of the fitted maximal effect; nearly all actives have a fitted effect of over 50% in size
# Pf growth 48h = inhibits P. falciparum growth in the first generation, 48 h; P. falciparum luciferase growth in erythrocytes, 48 h; Potency, µM (doses to about 28.7 µM), for inactives: at the top dose activity change, negative = inhibition, actives largely listed as inhibitors; AID 504832; hit rate 5.9% among 310,000; further: potency means the concentration at half of the fitted maximal effect
#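 Luciferase-expressing P. falciparum in infected erythrocytes (2% hematocrit, 0.1% parasitemia final) in RPMI 1640/0.5% Albumax were exposed to compound for 48 hours at 37 C, 5% CO2; growth read as luminescence.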
# The depositor's hits bear a star; u = inconclusive; x = not tested or not shown; ! = not confirmed by another sample; [ ] = another dose, or the depositor's remark. Unless noted, the call rests on the fitted dose curve; in most records, active means well fitted inhibition curve with a large enough effect; inconclusive means small, poorly fitted or top-dose-only effect, or another doubt; inactive means no such curve, though single readings can be large or run the other way. On the % scale 0 is the no-effect control and ±100 the full control effect.
SMILES,HCV inhibitor,HCMV inh,Pf growth 96h,Marburg entry inh,Lassa entry inh,Pf growth 48h
O=C(CCc1nnc(CCc2ccccc2)o1)N1CCCC1c1nccs1 (stereo not drawn),10.8%,-18.6,13.1µM*,x,x,0.0%
COc1cc(O)ccc1-c1nc2ccc(Br)cn2c1Nc1ccccc1C,x,14.4,x,u,u,x
O=S(=O)(NCCC1=CCCCC1)c1ccc(Br)cc1,-1.5%,-73.4*,-6.5%,9.2%,u,8.3%
COc1cccc(NC(=O)N2CCN(c3nc(-c4cccc(OC)c4)cs3)CC2)c1,11.2µM*,-71.1*,u,x,x,u
CCC(C)c1ccc(OCC(=O)Nc2cccc(-c3nc4ncccc4o3)c2)cc1 (stereo not drawn),x,19.7,x,u,-23.9%[46.1 µM],x
Cc1ccc(CSC(Nc2ccc(F)cc2)=C(C#N)C#N)cc1,8.91µM*,-100.1*,u,u,13µM*,u
O=C(O)C1CC(=O)N(CCc2c[nH]c3ccccc23)C1 (stereo not drawn),13.7%,-17.8,0.0%,5.6%,-0.6%,19.1%
CC(=O)Nc1ccc(C2CC(c3ccc(Cl)cc3)=NN2c2ccccc2)cc1 (stereo not drawn),u,u,4.65µM*,x,x,x
O=C(Nc1cccc(S(=O)(=O)NC2=NCCCCC2)c1)c1cc(-c2ccncc2)nc2ccccc12,u,-16.4,11.7µM*,x,x,u
Cc1ccc(NC(=O)CN2C(=O)CC(c3ccco3)Sc3ccccc32)cc1Cl (stereo not drawn),x,-29.6,x,-0.7%[46.1 µM],x,x
COc1cc(NC(=O)c2cc(S(=O)(=O)N3CCc4ccccc43)cn2C)cc(OC)c1OC,-17.1%,34.8,1.8%,-2.9%[46.1 µM],26.7%[46.1 µM],11.7µM*
COCCNC(=O)c1cc(S(=O)(=O)N(C)C2CCCCC2)ccc1Cl,x,-22.5,x,x,x,x
Cc1cn(-c2cc(C(=O)Nc3ccc(C)c(NC(=O)C(=O)c4c[nH]c5ccccc45)c3)cc(C(F)(F)F)c2)cn1,u,u,u,x,x,1.04µM*
CCOc1ccc(NC(=O)c2cc3c(-c4ccccc4F)nn(C)c3s2)cc1,x,2.8,x,25.9%[46.1 µM],u,x
Cc1cccc(C(C)C)c1NC(=O)COC(=O)c1cccc(S(=O)(=O)N2CCc3ccccc3C2)c1,15.5%,-79.0*,-8.4%,-0.1%,u,10.0%
Cc1cc(C)c2cc(C#N)c(N3CCCC3)nc2c1,u,66.4,10.4µM*,5.7%,6.8%,-5.4%
Cc1ccccc1C(=O)N1CCC(C(=O)Nc2cccc(S(=O)(=O)N3CCCCC3)c2)CC1,u,u,u,x,x,14.7µM*
Cc1cccn2c(=O)c3cc(C(=O)NC4CCCC4)c(=N)n(CCCN4CCOCC4)c3nc12,-19.5%,-25.0,13.7%,3.55µM*,-11.9%[46.1 µM],2.33µM*
COC(=O)C1CCN(C(=O)C2CCN(C(=O)[C@H](C)NS(=O)(=O)c3ccc(C)cc3)CC2)CC1,u,19.3,11.7µM*,x,x,u
COc1ccc(CNC(=O)Cn2nc3c(cc2=O)CCCC3)cc1,x,u,x,x,-0.4%[46.1 µM],x
O=C(Nc1cccc(NC(=O)c2ccc([N+](=O)[O-])o2)c1)c1ccco1,u,u,-3.4%,u,u,9.28µM*
C=CCC1C=C(Cc2ccccc2)CC(CC=C)N1 (stereo not drawn),-10.2%,-18.6,4.3%,x,x,u
COc1cccc(COc2cc(-n3cnc4ccccc43)sc2C(N)=O)c1,x,x,x,x,4.99µM*,x
Cc1cc(NC(=O)COC(=O)[C@H](Cc2ccccc2)NC(=O)c2ccco2)no1,1.7%,-39.0,x,-9.4%[46.1 µM],15.6%[46.1 µM],x
COc1ccc(NC(=O)CN(C)C(=O)c2cc(S(=O)(=O)N(C)C)ccc2N2CCCC2)cc1,-8.6%,9.5,8.9%,-13.2%,4.5%,-8.2%
SMILES,HCV inhibitor,HCMV inh,Pf growth 96h,Marburg entry inh,Lassa entry inh,Pf growth 48h
CCCn1c(=O)c2c(nc3n2CCCN3Cc2ccccc2)n(C)c1=O,u,-32.1,13.1µM*,x,x,u
CCc1ccc(OCCCCN(C)Cc2ccccc2)cc1,-26.4%,-10.7,13.1µM*,x,x,-2.3%
Cc1ccccc1NC(=O)CSc1nc(N)c2c3c(sc2n1)CSC(C)(C)C3,u,u,u,-43.3%,u,-23.6%
C[C@H](NC(=O)C1CCN(S(=O)(=O)c2ccccc2)CC1)C(=O)NC1CC1,x,69.9,x,x,x,x
Cc1ccc(C2=Nc3ccccc3N(CC(=O)Nc3cccc(F)c3)C(=O)C2)cc1C,x,30.6,x,x,u,x
CC(=O)c1cccc(NC(=O)c2cc(-c3ccncc3)nc3ccccc23)c1,u,4.9,u,x,x,11.7µM*
O=C1NCCOC(=O)[C@H](Cc2ccc(F)cc2)CC/C=C/C[C@H]1CC(=O)N(CCO)Cc1ccccc1,u,7.3,x,x,x,x
CCOc1ccc(S(=O)(=O)Nc2cccc(C(=O)NCC(c3ccco3)N3CCCC3)c2)cc1 (stereo not drawn),u,9.9,u,x,x,u
CCOC(=O)c1c(CN(CC)CC)n(-c2ccccc2)c2ccc(O)cc12,-19.9%,-29.1,u,u,-13.7%,8.28µM*
Cc1nn2c(=O)cc(COC(=O)c3ccccc3NC(=O)C(C)Oc3ccccc3)nc2s1 (stereo not drawn),x,-29.5,x,x,10.8%[46.1 µM],x
Nc1ccccc1SCc1ccccc1Cl,6.1%,-65.8*,46.4%,u,-4.2%,29.7%
O=C(NCc1ccccc1)C(c1ccc(F)cc1)N(Cc1ccc2c(c1)OCO2)C(=O)Cn1nnc(-c2cccs2)n1 (stereo not drawn),u,-13.6,89.3%,u,-32.3%,10.4µM*
CC(=O)Nc1ccc(NC(=O)C2CCN(c3c(NC(C)=O)c(C)nn3-c3ccccc3)CC2)cc1,x,44.6,x,x,1.8%[46.1 µM],x
CCCN1CCC(=O)N([C@H](CSc2ccc(C)cc2)Cc2ccccc2)CC1,-3.4%,-5.7,5.86µM*,x,x,9.28µM*
CCCC(=O)N(Cc1cc(=O)[nH]c2ccccc12)c1ccccc1C,-4.1%,-72.8*,u,u,u,u
COC(=O)c1[nH]c2cc(OC)ccc2c1NC(=O)c1ccc2c(c1)OCO2,2.51µM*,-39.4,u,-15.6%,-3.2%,u
COc1ccc(C)cc1NC(=O)Nc1cccc(OCc2cc(=O)n3ccc(C)cc3n2)c1,x,7.1,x,x,20.8%[46.1 µM],x
Cc1nc(SCC(=O)O)c2oc3ccccc3c2n1,8.5%,13.7,u,10.4%,-20.1%,14.9%
COc1cccc(C(=O)NCC2CCCN2S(=O)(=O)c2ccccc2)c1 (stereo not drawn),2.9%,-9.3,11.7µM*,0.7%[46.1 µM],-18.7%,u
CC(C)(C)OC(=O)C[C@@H]1C/C=C\C[C@@H](CC(=O)N(CCO)Cc2ccccc2)C(=O)N2CCC[C@H]2COC1=O,-2.3%,3.4,x,x,x,x
